# Reference: PubChem BioAssay (NCATS)
# Records with an inconclusive call do not appear. Entries that show only a call come without a potency. Active and inactive are the calls of the source. Calls come from the whole dose curve; as a rule, active = well fitted inhibition curve with a large enough effect; inconclusive = small, poorly fitted or top-dose-only effect; inactive = flat fitted curve, though single readings scatter.
# What was measured:
# [1] = target: Ubiquitin carboxyl-terminal hydrolase 1 (Homo sapiens) (UniProt O94782); experiment: Inhibitors of USP1/UAF1: Pilot qHTS (AID 504865);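 note: rhodamine fluorescence freed from ubiquitin-rhodamine substrate followed over time; top concentration of the series differs between compounds; nearly all actives have a fitted effect of over 35% in size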
# Method in brief: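 USP1/UAF1 complex (1nM) preincubated with compound 15 min at room temperature, then Ub-Rho substrate (150nM final) added. Fluorescence read kinetically at 480/540 nm, 6 reads every 60 seconds. Buffer: 50mM HEPES pH 7.8, 0.5mM EDTA, 0.1 mg/ml BSA, 1mM TCEP, 0.01% Tween-20.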
# [2] = system: AA1029; experiment: qHTS profiling for inhibitors of Plasmodium falciparum proliferation (AID 504749); note: nearly all actives have a fitted effect of over 60% in size; note: potency is the fitted concentration of half-maximal effect; settings: P. falciparum in erythrocytes, SYBR Green DNA, 72 h; series mostly up to 28.7 µM
# Method in brief: (§1)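 In a 72 h erythrocytic culture (37 C, humidified, 5% CO2) at 2.5% hematocrit and 0.3% starting parasitemia, compounds were tested; SYBR Green I in detergent lysis buffer stained parasite DNA overnight.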
# [3] = system: ATS95; experiment: as above; settings: P. falciparum in erythrocytes, SYBR Green DNA, 72 h; series mostly up to 28.7 µM
# Method in brief: as §1
# [4] = system: C2A; experiment: as above; settings: P. falciparum in erythrocytes, SYBR Green DNA, 72 h; series mostly up to 28.7 µM
# Method in brief: as §1
# [5] = system: CP203; experiment: as above; settings: P. falciparum in erythrocytes, SYBR Green DNA, 72 h; series mostly up to 28.7 µM
# Method in brief: as §1
# [6] = system: CP211; experiment: as above; settings: P. falciparum in erythrocytes, SYBR Green DNA, 72 h; series mostly up to 28.7 µM
# Method in brief: as §1
# [7] = system: CP217; experiment: as above; settings: P. falciparum in erythrocytes, SYBR Green DNA, 72 h; series mostly up to 28.7 µM
# Method in brief: as §1
# [8] = system: CP238; experiment: as above; settings: P. falciparum in erythrocytes, SYBR Green DNA, 72 h; series mostly up to 28.7 µM
# Method in brief: as §1
# [9] = system: CP250; experiment: as above; settings: P. falciparum in erythrocytes, SYBR Green DNA, 72 h; series mostly up to 28.7 µM
# Method in brief: as §1
# [10] = system: CP252; experiment: as above; settings: P. falciparum in erythrocytes, SYBR Green DNA, 72 h; series mostly up to 28.7 µM
# Method in brief: as §1
# [11] = system: CP256; experiment: as above; settings: P. falciparum in erythrocytes, SYBR Green DNA, 72 h; series mostly up to 28.7 µM
# Method in brief: as §1
# [12] = system: CP265; experiment: as above; settings: P. falciparum in erythrocytes, SYBR Green DNA, 72 h; series mostly up to 28.7 µM
# Method in brief: as §1
# [13] = system: CP329; experiment: as above; settings: P. falciparum in erythrocytes, SYBR Green DNA, 72 h; series mostly up to 28.7 µM
# Method in brief: as §1
# [14] = system: DIV17; experiment: as above; settings: P. falciparum in erythrocytes, SYBR Green DNA, 72 h; series mostly up to 28.7 µM
# Method in brief: as §1
# [15] = system: JCK; experiment: as above; settings: P. falciparum in erythrocytes, SYBR Green DNA, 72 h; series mostly up to 28.7 µM
# Method in brief: as §1
# [16] = system: PAD; experiment: as above; settings: P. falciparum in erythrocytes, SYBR Green DNA, 72 h; series mostly up to 28.7 µM
# Method in brief: as §1
# [17] = system: PC15; experiment: as above; settings: P. falciparum in erythrocytes, SYBR Green DNA, 72 h; series mostly up to 28.7 µM
# Method in brief: as §1
# [18] = system: PC26; experiment: as above; settings: P. falciparum in erythrocytes, SYBR Green DNA, 72 h; series mostly up to 28.7 µM
# Method in brief: as §1
# [19] = system: SC27B; experiment: as above; settings: P. falciparum in erythrocytes, SYBR Green DNA, 72 h; series mostly up to 28.7 µM
# Method in brief: as §1
# [20] = system: TAB165; experiment: as above; settings: P. falciparum in erythrocytes, SYBR Green DNA, 72 h; series mostly up to 28.7 µM
# Method in brief: as §1
# Sequence of Ubiquitin carboxyl-terminal hydrolase 1 (Homo sapiens) (O94782 whole entry, looked up): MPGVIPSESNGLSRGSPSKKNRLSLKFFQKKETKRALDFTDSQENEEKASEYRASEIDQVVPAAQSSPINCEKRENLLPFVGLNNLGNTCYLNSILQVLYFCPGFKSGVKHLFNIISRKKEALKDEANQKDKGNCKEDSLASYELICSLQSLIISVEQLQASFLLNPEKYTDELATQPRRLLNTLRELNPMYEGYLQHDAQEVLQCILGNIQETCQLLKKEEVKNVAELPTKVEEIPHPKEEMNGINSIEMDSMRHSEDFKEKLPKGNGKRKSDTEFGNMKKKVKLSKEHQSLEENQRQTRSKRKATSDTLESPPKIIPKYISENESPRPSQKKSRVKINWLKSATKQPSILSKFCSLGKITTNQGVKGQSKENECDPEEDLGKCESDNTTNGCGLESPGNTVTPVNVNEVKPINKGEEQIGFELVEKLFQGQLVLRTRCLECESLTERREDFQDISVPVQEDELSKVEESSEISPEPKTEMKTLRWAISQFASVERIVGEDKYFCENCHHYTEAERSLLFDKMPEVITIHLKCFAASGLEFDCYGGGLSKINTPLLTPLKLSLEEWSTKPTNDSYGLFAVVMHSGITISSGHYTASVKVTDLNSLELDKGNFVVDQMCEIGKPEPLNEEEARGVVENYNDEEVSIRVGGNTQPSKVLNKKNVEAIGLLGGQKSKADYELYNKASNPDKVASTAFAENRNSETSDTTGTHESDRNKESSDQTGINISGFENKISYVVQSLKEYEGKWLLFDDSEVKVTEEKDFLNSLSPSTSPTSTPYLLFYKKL
Compound,Potency [1],Potency [2],Potency [3],Potency [4],Potency [5],Potency [6],Potency [7],Potency [8],Potency [9],Potency [10],Potency [11],Potency [12],Potency [13],Potency [14],Potency [15],Potency [16],Potency [17],Potency [18],Potency [19],Potency [20]
OC[C@H](S)CS,inactive,10 µM (active),12.6 µM (active),inactive,inactive,inactive,inactive,inactive,inactive,inactive,inactive,inactive,inactive,3.38 µM (active),10 µM (active),inactive,3.16 µM (active),inactive,inactive,inactive
C[N+]1(C)[C@@H]2CC(OC(=O)[C@@H](CO)c3ccccc3)C[C@@H]1[C@H]1O[C@H]12 (some centres undefined),inactive,inactive,–,inactive,inactive,inactive,inactive,inactive,inactive,inactive,inactive,inactive,inactive,inactive,inactive,inactive,inactive,inactive,inactive,inactive
CC(=O)N1CCN(c2ccc(OC[C@@H]3CO[C@@](Cn4ccnc4)(c4ccc(Cl)cc4Cl)O3)cc2)CC1,–,inactive,inactive,inactive,–,inactive,inactive,inactive,inactive,inactive,inactive,inactive,inactive,–,inactive,inactive,–,–,inactive,–
C(=C/c1ccccc1)/CN1CCN(C(c2ccccc2)c2ccccc2)CC1,inactive,inactive,inactive,inactive,inactive,inactive,inactive,inactive,inactive,inactive,inactive,inactive,inactive,inactive,inactive,inactive,inactive,inactive,inactive,inactive
Cc1nnc(SCC2=C(C(=O)O)N3C(=O)[C@@H](NC(=O)Cn4cnnn4)[C@@H]3SC2)s1,inactive,–,–,–,–,–,–,–,–,–,–,–,–,–,–,–,–,–,–,–
COc1cc2nc(N(C)CCCNC(=O)[C@@H]3CCCO3)nc(N)c2cc1OC,inactive,inactive,inactive,inactive,inactive,inactive,inactive,inactive,inactive,inactive,inactive,inactive,inactive,inactive,inactive,inactive,inactive,inactive,inactive,inactive
N[C@H](COP(=O)(O)O)C(=O)O,inactive,inactive,inactive,inactive,inactive,inactive,inactive,inactive,inactive,inactive,inactive,inactive,inactive,inactive,inactive,inactive,inactive,inactive,inactive,inactive
